Among all 94,000 compounds or so, about 280 (0.3%) were called active.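 How the source made its calls: active means activation above 40%, about the mean plus 3 SD, also judged a hit on visual image review; inconclusive means activation above 40% but not a hit on visual review; inactive means activation not above 40% and no visual hit.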 Shown is part of a subset that was picked to be rich in actives.
Test: enhancers of NFkB p65 translocation in HUVEC – imaging, IL-1B stimulus, high-content imaging, primary screen (AID 819);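 further: percent activation is computed from the nuclear over cytoplasmic p65 intensity ratio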
Settings: HUVEC IL-1B NFkB p65 nuclear translocation imaging; at 2 µM; stronger effect = higher value
For O=C(Cc1ncc(C(F)(F)F)cc1Cl)Nc1cccc(Br)c1, the activation was 13.4% (inactive). For CC(C)(C)c1ccc(C(=O)NNC(=O)Cc2ccccc2)cc1, the activation was 41.9% (active). In the case of CCOCCOCCC(C(=O)O)P(=O)(c1ccccc1)c1ccccc1 (stereo unspecified), the activation is reported as 2.8% (inactive). With CN(C)/C=C/C(=O)c1ccccc1F the activation was -2.94% (inactive). In the case of Cc1cc(C)n(-c2c(F)c(F)c(COC(=O)c3ccccc3)c(F)c2F)n1, the activation is reported as 17.9% (inactive). For CCn1c(COc2ccc(OC)cc2)nnc1SCC(=O)Nc1cc(OC)ccc1OC, the activation was 4.96% (inactive). In the case of CCN1CCC(=NNC(=O)c2ccc(C)c([N+](=O)[O-])c2)CC1, the activation is reported as 9.79% (inactive). With COc1cc(OC)cc(C(=O)NC2CCN(C(=O)N3c4ccccc4Sc4ccccc43)CC2)c1 the activation was 1.07% (inactive). For CC(C)(C)Cc1nnc(NC(=O)c2cc(-c3ccccc3)nc3ccccc23)s1, the activation was 41.2% (active). With Cc1cc(C)cc(OCC(=O)NNC(=O)c2cc3ccccc3oc2=O)c1 the activation was -12% (inactive). For CCCC(O)(c1ccc(OC)cc1)C(CN(C)C)c1ccccc1 (stereo unspecified), the activation was 8.96% (inactive). In the case of COc1ccc(OCC(=O)NNC(=O)c2ccc(-c3ccccc3)cc2)cc1, the activation is reported as 21.4% (inactive). In the case of CCN(CC)S(=O)(=O)c1ccc(N2CCOCC2)c(C(=O)O)c1, the activation is reported as 11.9% (inactive). For O=C(CN1C(=O)NC2(CCCC2)C1=O)Nc1ccc(F)c(F)c1F, the activation was 40.4% (active). With c1ccc(-c2csc(N3CCc4ccccc4C3)n2)cc1 the activation was -1.32% (inactive). In the case of CCC(C)n1c(-c2cc(OC)c(OC)c(OC)c2)nc2nc3ccccc3nc21 (stereo unspecified), the activation is reported as 6.63% (inactive). In the case of CCN1CCN(Cc2nc3c(c(=O)n(C)c(=O)n3C)n2CC(=O)c2ccccc2)CC1, the activation is reported as 21.5% (inactive). With CCn1c(SC)nc(O)c(C(c2ccc(OC)c(O)c2)c2c(O)nc(SC)n(CC)c2=O)c1=O the activation was 59.4% (active). For CC(=O)c1ccc2c(ccc3ccccc32)c1, the activation was 8.21% (inactive). In the case of N#Cc1cc([N+](=O)[O-])ccc1Oc1cccc(/C=N/NC(=O)c2ccc(Cl)cc2)c1, the activation is reported as 1.88% (inactive). In the case of CC(Oc1ccc(-c2ccccc2)c(F)c1)c1ccn(S(=O)(=O)c2cccc3ccccc23)n1 (stereo unspecified), the activation is reported as -9.3% (inactive). With CCCN1Cc2cccc(C(=O)Nc3ccc(S(=O)(=O)N4CCCCCC4)cc3)c2C1=O the activation was 7.44% (inactive). With Cc1ccc2nc(-c3ccccc3)cc(C(=O)O)c2c1 the activation was 1.92% (inactive). For CN1CC(c2ccccc2)C2(COc3ccccc3C2=O)C12C(=O)Nc1ccccc12 (stereo unspecified), the activation was 0.22% (inactive). For O=C(/C=C/Nc1ccccc1OC(F)(F)F)C(F)(F)F, the activation was 10.9% (inactive). With Cc1ccccc1/[N+]([O-])=C/c1ccncc1 the activation was 15.8% (inactive). For CCOn1c(SC(C)C)nc2ccccc2c1=O, the activation was -7.95% (inactive). With CCOc1ccccc1/C=c1\sc2nc(-c3ccco3)nn2c1=O the activation was 53.9% (active). For Cc1cccc(N2CCN(C(=O)CN(C)S(=O)(=O)c3ccc4c(c3)CCC(=O)N4)CC2)c1C, the activation was -2.04% (inactive). For CC(=O)NS(=O)(=O)c1ccc(NC(=S)NC(=O)C(C)(C)C)cc1, the activation was 4.05% (inactive). With O=C(Nc1cccc(Cl)c1)Nc1nnc(-c2ccccc2)o1 the activation was -2.48% (inactive). With COc1ccc(CCN2C(=O)C3CC=C(C)CC3C2=O)cc1OC (stereo unspecified) the activation was 4.82% (inactive). In the case of CN(C)/C(CN1CCCCC1)=C1\N=C(c2ccccc2)OC1=O, the activation is reported as 13.1% (inactive). For COC(=O)CNC(c1ccccc1Cl)c1cc(Br)ccc1NC(=O)CCN1CCOCC1 (stereo unspecified), the activation was 0.94% (inactive). For CCOc1ccccc1C(=O)NCc1ccco1, the activation was 8.02% (inactive). In the case of CCCCn1c(=S)[nH]c2cc(S(=O)(=O)N3CCCCC3)ccc21, the activation is reported as 6.8% (inactive). With Cc1ccc(OCC(=O)Nc2cccc3c2CCCC3)cc1C the activation was 13.2% (inactive). In the case of O=C(Nc1cc2ccccc2oc1=O)C1CCCCC1, the activation is reported as -8.41% (inactive). For CC(C)OC(=O)c1c(NC(=O)c2ccco2)sc2c1CCCC2, the activation was -2.72% (inactive). With Cc1cc(Nc2ccccc2)nc(N)n1 the activation was 19.9% (inactive). For O=C1OC(c2ccc(Cl)cc2)=N/C1=C\c1cccnc1, the activation was 34.5% (inactive). For CCOC(=O)CSc1ncc(-c2cccc(Cl)c2)cn1, the activation was 4.13% (inactive). For O=C(Nc1ccc(Cl)cc1)OCc1cc(-c2ccccc2)on1, the activation was 15.4% (inactive). For CC1=C(C(N)=O)C(c2sccc2C)n2nnnc2N1 (stereo unspecified), the activation was -11.1% (inactive). For CCOC(=O)c1c(NC(=O)CCC(=O)NCc2ccco2)sc2c1CCCC2, the activation was 1.18% (inactive). With CCOC(=O)C1=C(CN2CCc3ccccc32)NC(=O)NC1c1cc(C)ccc1C (stereo unspecified) the activation was 3.45% (inactive). For Cc1cc(OC(=O)c2c(Cl)cccc2Cl)nc(C)n1, the activation was 23% (inactive). With CCOc1ccc(C(CCc2ccccc2)NC(=O)c2ccc(OC)c(OC)c2)cc1OCC (stereo unspecified) the activation was -8.44% (inactive). With Cc1sc(NC(=S)NC(=O)c2cccs2)nc1-c1ccc(CC(C)C)cc1 the activation was 17.4% (inactive). With CON(C)S(=O)(=O)c1ccc2c(c1)NC(=O)C1CCCN21 (stereo unspecified) the activation was 6.63% (inactive). In the case of Cc1cc(C(=O)OCC(=O)Nc2ccc(F)c(F)c2)c(C)o1, the activation is reported as -18.7% (inactive). With COc1ccc(NC(=O)Cn2c(-c3ccc(OC)cc3)cn(-c3ccc(C)cc3)c2=O)cc1 the activation was 5.6% (inactive). With CCN(CC)C(=O)CSC1c2ccccc2C(=O)N1c1ccccc1 (stereo unspecified) the activation was 16.1% (inactive). For CC(C(=O)Nc1ccc(F)c(F)c1F)N1CCCCCC1 (stereo unspecified), the activation was 24.8% (inactive). In the case of Cc1nc2c(-c3ccc(F)cc3)c(C)nn2c(C)c1CCC(=O)NCc1ccco1, the activation is reported as -8.14% (inactive). For Cc1ccccc1OC/C(O)=C(\C#N)c1nc2ccccc2[nH]1, the activation was -7.29% (inactive). With COc1ccccc1C(=O)n1nc(-c2ccccc2)nc1N the activation was 13.8% (inactive). For COc1cnc(SCc2ccc(Cl)c(Cl)c2)nc1Cl, the activation was 20.1% (inactive). With O=C(COC(=O)c1ccccc1NC(=O)c1ccco1)Nc1ccc2c(c1)OC(F)(F)O2 the activation was 0.88% (inactive). For CCOC(=O)C1=C(C)NC(C)=C(C(=O)OCC)C1C1=COCCO1, the activation was 42.7% (active). For Cc1ccc(OCC(=O)N/N=C/c2ccncc2)cc1, the activation was 9.97% (inactive). For CS(=O)(=O)N(CC(=O)Nc1ccc(F)cc1F)c1cccc([N+](=O)[O-])c1, the activation was 2.79% (inactive). In the case of CCCn1nnc(NC(=O)COc2ccc(CC)cc2)n1, the activation is reported as 6.08% (inactive). With Nc1c(-c2ccc(F)cc2)cnn1C1CCS(=O)(=O)C1 (stereo unspecified) the activation was -1.34% (inactive). In the case of O=C(/C=C/c1ccccc1)N/C(=C/c1ccccc1)C(=O)Nc1ccccc1O, the activation is reported as -5.06% (inactive). For Cc1cc(-c2ccccc2)n2nc(C)c(-c3ccccc3)c2n1, the activation was -2.27% (inactive). For COC(=O)CSc1nnc(-c2cccnc2)o1, the activation was -7.95% (inactive). In the case of COc1cc(NS(=O)(=O)c2ccc(N=Cc3c(C)[nH]n(-c4ccccc4)c3=O)cc2)nc(OC)n1, the activation is reported as -2.69% (inactive). For COc1ccc(NC(=O)CSc2nc(N)c(-c3ccccc3)c(=O)[nH]2)cc1, the activation was 8.34% (inactive). With Cc1ccc2c(c1)N(CC(=O)N(Cc1ccccn1)Cc1ccco1)C(=O)C(C(C)C)O2 (stereo unspecified) the activation was -18% (inactive). For CCOC(=O)C1=NNC2(c3ccc(Cl)cc3)C(=O)N(c3cc(C)cc(C)c3)C(=O)C12 (stereo unspecified), the activation was -2.6% (inactive). For Brc1cnc(N2CCCC2)nc1N1CCCCC1, the activation was 41.1% (active). In the case of Cc1nc2ccccc2c(-c2ccccc2)c1C(=O)c1ccccc1, the activation is reported as 9.37% (inactive). With Cn1c2ccccc2n2c(=O)c(=O)n(CC(=O)c3ccc(F)cc3)nc12 the activation was 47.4% (active). In the case of COc1ccc(CCN(C(=O)COc2ccccc2)c2nc(-c3ccccc3)cs2)cc1OC, the activation is reported as 4.5% (inactive). For O=C(CCn1c(SCC(=O)c2ccccc2)nc2ccccc2c1=O)NCc1ccc(F)cc1, the activation was 2.29% (inactive). In the case of COC(=O)c1ccc(OCC(=O)NC(C)(C)C)cc1, the activation is reported as -5.58% (inactive). In the case of CCN(CC)CCNc1ccc(Cl)cc1[N+](=O)[O-], the activation is reported as 11.6% (inactive). With O=C(NC1CCCCC1)c1cc([N+](=O)[O-])ccc1N1CCOCC1 the activation was -1.25% (inactive). With CC(C)NC(=O)NC(=O)COC(=O)c1ccc(NC(=O)CC#N)cc1 the activation was 5.58% (inactive). In the case of CCCCOC(=O)Nc1sc2nc(C)cc(C)c2c1-n1cccc1, the activation is reported as -1.73% (inactive). In the case of CC1CCc2c(c3ccccc3[nH]c2=O)O1 (stereo unspecified), the activation is reported as -2.19% (inactive). For COc1ccccc1NC(=O)[C@H](COCc1ccccc1)NC(=O)OC(C)(C)C, the activation was 8.44% (inactive). In the case of C/C(=N\NC(=O)c1ccc(C)cc1)C1C(=O)c2ccccc2C1=O, the activation is reported as -6.49% (inactive). For COc1ccccc1NC(=O)c1ccc2nc(N3C(=O)CCC3=O)sc2c1, the activation was 11.6% (inactive). In the case of O=C1c2ccccc2C(=O)c2c1cccc2N1CCN(Cc2ccccc2)CC1, the activation is reported as -2.37% (inactive). With O=C(CN1CCN(S(=O)(=O)c2ccc3ccccc3c2)CC1)NC(=O)NC1CCCCC1 the activation was -3.21% (inactive). With COC(=O)c1c(NC(=O)c2cccs2)sc2c1CCCC2 the activation was -38.1% (inactive). For COCC(C)NC(=O)c1ccc(-n2nc(C(F)(F)F)cc2-c2cccs2)cc1 (stereo unspecified), the activation was 15.7% (inactive). For O=c1c(-c2ccc3c(c2)OCCO3)c(C(F)(F)F)oc2cc(O)cc(O)c12, the activation was 9.87% (inactive). For CCCCNC(=O)CCn1c(=S)[nH]c2cc3c(cc2c1=O)OCO3, the activation was -3.47% (inactive). In the case of CC1CCC2(CC1)NC(=O)N(CC(=O)c1cccn1C)C2=O (stereo unspecified), the activation is reported as -10.9% (inactive). In the case of COc1ccc(NC(=O)CCN2CCCC2)c(OC)c1, the activation is reported as -7.64% (inactive). With Cc1ccc(CNC(=O)CCNC(=O)Cn2ccc3ccccc3c2=O)cc1 the activation was -10.3% (inactive). In the case of COc1ccc(-c2[nH]nc(-c3ccccc3)c2-c2nc3ccccc3[nH]2)cc1, the activation is reported as -1.89% (inactive). For Clc1ccc(-c2nnc(-c3ccccc3)nc2N2CCSCC2)cc1, the activation was 6.76% (inactive).

Reference: PubChem BioAssay AID819 (Columbia University Molecular Screening Center, 2007)
